# MRP1 act – H69AR viability gain despite doxorubicin, primary screen, MRP-1 activator project, H69AR cells, CellTiter-Glo | viability rescue | viability increase, % at 10 µM | 140,000 compounds, 0.61% hits | AID 799, 2007;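 active = viability gain under doxorubicin at or above a set limit, the compound median plus 3 SD, cut at about 4.7% in these data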;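 also: MRP-1 overexpressing cells given doxorubicin 25 µM after compound pretreatment; 18-22 h compound pretreatment then 72 h with doxorubicin before readout; 0% = doxorubicin-only wells and 100% = vehicle-treated cells without doxorubicin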
# CYP2C9 inhib – blockers of cytochrome P450 2C9 activity – biochemical, luminescence, ADME assay, primary screen; P11712; CYP2C9 Supersomes, luciferin-H conversion; inhibition, % at 5 µM; 96,000 compounds, 20% hits;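 active = blocking of liver enzyme CYP2C9 beyond about 50% at 5 µM, limit read from the data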
# Target sequence (P11712 whole entry, looked up): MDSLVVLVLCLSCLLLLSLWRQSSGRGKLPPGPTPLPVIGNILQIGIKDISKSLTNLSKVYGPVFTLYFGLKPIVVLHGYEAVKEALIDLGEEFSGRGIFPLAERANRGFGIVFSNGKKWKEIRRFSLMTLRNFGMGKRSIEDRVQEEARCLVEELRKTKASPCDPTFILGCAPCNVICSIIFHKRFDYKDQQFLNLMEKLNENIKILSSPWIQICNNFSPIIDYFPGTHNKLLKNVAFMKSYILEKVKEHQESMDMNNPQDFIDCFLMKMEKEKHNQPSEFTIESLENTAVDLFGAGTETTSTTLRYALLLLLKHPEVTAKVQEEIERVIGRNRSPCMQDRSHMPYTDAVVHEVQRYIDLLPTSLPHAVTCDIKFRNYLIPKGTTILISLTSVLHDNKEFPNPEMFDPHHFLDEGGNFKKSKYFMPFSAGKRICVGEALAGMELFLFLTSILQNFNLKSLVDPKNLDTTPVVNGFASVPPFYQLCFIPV
# CYP2C9 activ – human CYP2C9 activators, primary screen, biochemical, luminescence; recombinant CYP2C9, luciferin-H conversion; active compounds read high; factor 1 = untreated enzyme, 0 = blocked; activation factor at 5 µM; 96,000 compounds, 1.4% hits; AID 1024, 2008;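 active = activation factor of 2 or more for CYP2C9 at a 5 µM dose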;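 also: 0 = sulfaphenazole-blocked wells and 1 = vehicle-only wells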
# CYP2C19 activ – human CYP2C19 activators, primary screen, biochemical, luminescence; activation factor at 5 µM; AID 1025, 2008; recombinant CYP2C19, luciferin-H EGE luminescence; active compounds read high; 0 = fully inhibited enzyme, 1 = untreated enzyme; Cytochrome P450 2C19 (Homo sapiens), P33261; 96,000 tested, under 10 active;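 active = activation factor of at least 2 at 5 µM in the primary screen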;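 also: 0 = wells with 2.5 mM tranylcypromine and 1 = vehicle-only wells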
# MRP resist rev – reversal of MRP1-mediated doxorubicin resistance, primary screen, H69AR cells, doxorubicin co-treatment. differential viability (reversal), % at 10 µM. H69AR cells + 2 uM doxorubicin, CellTiter-Glo, 72 h. 85,000 compounds, 0.04% hits;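 active = viability drop by adding the cancer drug above about 55%, with treated viability meeting a 40% cutoff, limit read from the data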;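 also: viability without doxorubicin minus viability with 2 µM doxorubicin for each compound; larger differential means the compound sensitizes cells more to doxorubicin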
# CYP2C19 inhib – blockers of cytochrome P450 2C19 activity – biochemical, luminescence, ADME assay, primary screen; CYP2C19 Supersomes, luciferin-H EGE luminescence, 30 min; inhibition, % at 5 µM; 96,000 compounds, 21% hits;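 active = CYP2C19 inhibition above a set limit at 5 µM in the primary screen, cut at about 50% in these data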;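 also: plate controls were negative control wells for no effect and 2.5 mM tranylcypromine positive control for full effect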
# An asterisk follows results filed as active; . = not tested or not shown. Sampled rows, rich in hits. Any-hit rate of the full collection: about 21%.
SMILES,MRP1 act,CYP2C9 inhib,CYP2C9 activ,CYP2C19 activ,MRP resist rev,CYP2C19 inhib
O=C(COc1ccccc1)Nn1cnc2ccccc21,-2,-1,1,1.1,10,-12
COCC(C)n1c(C)cc(C(=O)CN2C(=O)NC(Cc3c[nH]c4ccccc34)C2=O)c1C (stereo not given),-1,46,0.5,0.6,11,41
CCCC1CCc2c(sc(N)c2C(N)=O)C1 (stereo not given),-1,69*,0.3,0.3,-8,68*
CCOC(=O)c1c(C)[nH]c(C(=O)Cn2c(=O)oc3ccccc32)c1C,-1,9,0.9,1,3,-3
O=C(c1ccccc1)N1CCN(CC2CC=CCC2)CC1 (stereo not given),0,78*,0.2,0.4,-10,57*
Cn1c(SCCOc2ccccc2Cl)nnc1-c1ccncc1,-1,62*,0.4,0,4,97*
c1ccc(-n2nnnc2Oc2ccc(-c3nnco3)cc2)cc1,-3,.,.,.,-14,.
COc1ccccc1-n1cnnc1SCC(=O)c1c[nH]c2ccccc12,-1,.,.,.,.,.
Cc1[nH]c2ccccc2c1/C=C(\C#N)C(=O)NC(C)c1ccccc1 (stereo not given),-3,-111,2.1*,0.9,.,15
Cc1cccc(Cl)c1OCCCCn1ccnc1,0,96*,0,0,14,100*
CC(C)Oc1nnnn1-c1ccccc1,1,63*,0.4,0.6,-1,39
COC(=O)CSc1nc2c(c(-c3ccco3)c1C#N)CCCC2,-1,-30,1.3,0.9,-24,11
O=C1Nc2ccccc2/C1=C/C(=O)c1cccs1,-6,-153,2.5*,0.7,1,32
O=C(c1cccc(NS(=O)(=O)c2cccc(F)c2)c1)N1CCN(c2ccccc2)CC1,-2,.,.,.,.,.
COc1ccc(NC(C)=O)cc1NC(C)C(=O)Nc1ccccc1F (stereo not given),-1,8,0.9,0.8,-9,24
CCN1CCN(S(=O)(=O)c2ccc(S(=O)(=O)N(CC)Cc3ccccc3)cc2)CC1,-1,6,0.9,0.5,16,47
COc1ccc(C2C(C(=O)OCC(=O)Nc3ccc(C)cc3)CCC(=O)N2c2ccc(OC)cc2)cc1 (stereo not given),0,74*,0.3,0.2,3,75*
CCn1ncc(Br)c1C(=O)Nc1nccs1,-1,33,0.7,0.7,4,28
COc1ccc(-n2nc(C(=O)NCC(=O)NCC3CCCO3)c3ccccc3c2=O)cc1 (stereo not given),-1,63*,0.4,0.7,4,26
O=C(CCNC(=O)c1ccccc1Cl)Nc1nc(-c2ccc3ccccc3c2)cs1,3,.,.,.,.,.
Cc1occc1-c1nnc(SCC(=O)N2CCN(c3ccccc3F)CC2)n1C,-1,.,.,.,.,.
O=C(O)C1CCCCN1S(=O)(=O)c1ccc(Cl)s1 (stereo not given),-1,47,0.5,0.7,-6,25
COc1ccc(-c2coc3cc4oc(=O)cc(C)c4cc23)cc1F,-4,11,0.9,0.4,.,58*
O=C(Nc1cccc2ccccc12)c1ccc(Br)o1,1,5,0.9,0.8,9,24
COCCN1Cc2cccc(C(=O)Nc3cccnc3)c2C1=O,-1,23,0.8,0.9,3,12
SMILES,MRP1 act,CYP2C9 inhib,CYP2C9 activ,CYP2C19 activ,MRP resist rev,CYP2C19 inhib
C=CCSC1=C(C#N)C(c2ccccc2)CC(=O)N1 (stereo not given),-1,65*,0.3,0.2,-45,80*
Cc1ccc(Oc2ccccc2/C=N/O)cc1,-3,40,0.6,0.2,.,82*
CCOc1ccccc1NC(=O)CCSc1nc2n[nH]c(C)c2c(=N)n1-c1ccccc1Cl,-1,77*,0.2,0.3,0,71*
CCOC(=O)c1c(Nc2nc(C)c(C(=O)NC)s2)sc(C)c1C,0,65*,0.4,0.6,3,40
Cc1nn(Cc2ccc(Cl)cc2Cl)c(C)c1NC(=O)CCl,-7,.,.,.,0,.
O=C1C(c2ccncc2)=C(O)c2ccccc21,-1,92*,0.1,0.5,-8,50
O=C(Oc1ccc(-c2cn3c(n2)SCC3)cc1)c1ccccc1,2,-10,1.1,1.1,5,-10
O=C(Nc1ccc(Oc2cccnc2)cc1)c1ccccc1F,0,97*,0,0.1,.,93*
O=[N+]([O-])c1ccc(Cl)cc1NCCCN1CCOCC1,-3,.,.,.,.,.
CCCCn1c(SCC(=O)N2CCCc3ccccc32)nc2c1c(=O)n(C)c(=O)n2C,-2,63*,0.4,0.8,23,18
COc1ccc(OCCNC(=O)CSc2ccc(C(F)(F)F)cc2[N+](=O)[O-])cc1,-1,.,.,.,.,.
COC(=O)c1ccc(NC(=O)CSc2ccccc2)cc1,2,.,.,.,.,.
Cn1cccc1C(=O)NC(=O)COC(=O)c1ccccc1Sc1ccccc1C#N,-1,-39,1.4,0.9,-12,11
Cc1c(C(=O)NCc2cccnc2)oc2ccc(S(=O)(=O)N3CCC4(CC3)OCCO4)cc12,0,28,0.7,0.8,1,16
CCOc1ccc(NS(=O)(=O)c2ccc(NC(=O)C3CCCO3)cc2)cc1 (stereo not given),-1,47,0.5,0.7,5,33
Cc1csc(NC(=O)CSc2ncc(-c3ccccc3)[nH]2)n1,-2,.,.,.,.,.
c1ccc(-c2ccc(OCCCn3cncn3)cc2)cc1,1,71*,0.3,0.3,-2,70*
Cc1ccc(C(C(=O)NC(C)(C)C)N(Cc2ccco2)C(=O)CCC(=O)Nc2nccs2)cc1 (stereo not given),.,.,.,.,-3,.
O=C(C1CCCN(S(=O)(=O)c2cccc3cccnc23)C1)N1CCN(c2ccc(F)cc2)CC1 (stereo not given),-1,-82,1.8,0.4,2,61*
Cc1[nH]n(-c2ccc([N+](=O)[O-])cc2)c(=O)c1C=NCCN1CCN(C(=O)c2ccccc2)CC1,-4,65*,0.3,0.4,-2,59*
Cc1onc(-c2ccccc2Cl)c1C(=O)N1CCN(C(=O)c2ccco2)CC1,0,16,0.8,0.9,18,12
Cc1oc(C(=O)Nc2ccc(C(=O)O)cc2)cc1COc1ccccc1,7.2*,-11,1.1,0.8,2,19
CCn1c(-c2cc3ccccc3cc2O)n[nH]c1=S,0,26,0.7,0.5,27,52*
OCCNCc1cc(Br)ccc1OCc1ccc(Cl)cc1,-2,-3,1,0.5,.,53*
Cc1cc(C)n(CC(=O)Nc2ccccc2)n1,0,-6,1.1,0.9,-6,10
COC(=O)c1ccccc1OCCOc1ccccc1C(=O)OC,-3,47,0.5,0.4,8,62*
